PubChem BioAssay (Tox21)
Inconclusive results are not listed. Where a call stands in place of a potency, no number is given. Calls of active or inactive are those of the source. Unless noted, the call rests on the fitted dose curve; in most records, active means well fitted curve in the direction sought with a large enough effect in the repeat runs; inconclusive means weak or mixed curves; inactive means flat fitted curve, though single readings scatter.

System: not listed separately
Experiment: qHTS assay to test for compound auto fluorescence at 460 nm (blue) in HepG2 cells (AID 720687)
Settings: autofluorescence 405/460 nm, 1 h; series mostly up to 91.3 µM; fluorescence, % of fluorescent control: at the top concentration
How it was run: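 Blue-channel autofluorescence (Ex/Em 405/460 nm, triamterene-equivalent) was measured after 1 hr compound exposure at 37 C, 5% CO2. Cells were HepG2, plated overnight at 37 C in MEM plus 10% FBS.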

Q: For `CCCCC(CC)COC(=O)C(C#N)=C(c1ccccc1)c1ccccc1` (centres undefined), which outcome is on record?
A: inactive

Q: For `O=C(Oc1ccccc1)c1ccccc1`, which outcome is on record?
A: inactive

Q: With `CC1CCC(C(C)C)C(O)C1` (centres undefined) as the compound, how does the outcome read?
A: inactive

Q: For `CCCCCCCCCCCCOCCO`, which “fluorescence, % of fluorescent control” value is on record?
A: 0.0099% (inactive)

Q: For `O=C(O)[C@H](O)[C@@H](O)[C@H](O)[C@H](O)CO`, which outcome is on record?
A: inactive

Q: For `CCCSc1ccc2nc(NC(=O)OC)[nH]c2c1`, which outcome is on record?
A: inactive

Q: For `O=C(O)CCCC[C@@H]1SC[C@@H]2NC(=O)N[C@@H]21`, which outcome is on record?
A: inactive

Q: With `CCc1ccc(CCOc2ccc(CC3SC(=O)NC3=O)cc2)nc1` (centres undefined) as the compound, how does the outcome read?
A: inactive

Q: Which outcome does the source give for `COc1ccc2cc([C@H](C)C(=O)O)ccc2c1` here?
A: inactive

Q: For `COCCCOc1ccnc(CS(=O)c2nc3ccccc3[nH]2)c1C` (centres undefined), which outcome is on record?
A: inactive

Q: With `O=C(O)c1cc(C(=O)O)cc(S(=O)(=O)O)c1` as the compound, how does the outcome read?
A: inactive

Q: Which outcome does the source give for `Cc1ccc2oc(=O)ccc2c1` here?
A: inactive

Q: With `Cc1occc(=O)c1O` as the compound, how does the outcome read?
A: inactive

Q: With `CCN(CC)c1ccc(C(=O)c2ccccc2C(=O)O)c(O)c1` as the compound, how does the outcome read?
A: inactive

Q: For `CC(c1cc2ccccc2s1)N(O)C(N)=O` (centres undefined), which outcome is on record?
A: inactive

Q: For `CC(C)c1ccc(S(=O)(=O)O)cc1`, which outcome is on record?
A: inactive

Q: With `O=C(O)c1ccccc1C(c1ccc(O)cc1)c1ccc(O)cc1` as the compound, how does the “fluorescence, % of fluorescent control” value read?
A: 0.0289% (inactive)

Q: Which outcome does the source give for `OCc1cccnc1` here?
A: inactive

Q: With `COS(C)(=O)=O` as the compound, how does the outcome read?
A: inactive

Q: With `CCCCCC/C(C=O)=C\c1ccccc1` as the compound, how does the outcome read?
A: inactive

Q: With `CCCCCC1=CCCC1=O` as the compound, how does the outcome read?
A: inactive

Q: For `CCCCCOC(C)=O`, which outcome is on record?
A: inactive

Q: For `C#C[C@]1(O)CC[C@H]2[C@@H]3CCC4=CC(=O)CC[C@@H]4[C@H]3CC[C@@]21C`, which outcome is on record?
A: inactive

Q: Which outcome does the source give for `CCCCC(CC)COC(=O)CCCCC(=O)OCC(CC)CCCC` (centres undefined) here?
A: inactive

Q: Which outcome does the source give for `COc1ccc(NC(C)=O)cc1N` here?
A: inactive

Q: For `OC[C@H]1O[C@@](CO)(O[C@H]2O[C@H](CO)[C@@H](O)[C@H](O)[C@H]2O)[C@@H](O)[C@@H]1O`, which outcome is on record?
A: inactive

Q: With `Cc1cccnc1` as the compound, how does the outcome read?
A: inactive

Q: Which outcome does the source give for `NNc1nncc2ccccc12` here?
A: inactive

Q: With `CC1=CCC2CC1C2(C)C` (centres undefined) as the compound, how does the outcome read?
A: inactive

Q: With `O=C(O)CCCCCCCCCCC(=O)O` as the compound, how does the outcome read?
A: inactive

Q: For `CCN(CC)CCCC(C)Nc1ccnc2cc(Cl)ccc12` (centres undefined), which outcome is on record?
A: inactive

Q: Which outcome does the source give for `CC(=O)Nc1ccccc1` here?
A: inactive

Q: For `CC(=O)CC(=O)Nc1ccccc1`, which outcome is on record?
A: inactive

Q: With `OCC(CO)(CBr)CBr` as the compound, how does the outcome read?
A: inactive

Q: Which outcome does the source give for `CCCCCCCCC/C=C/CC1CC(=O)OC1=O` (centres undefined) here?
A: inactive

Q: Which outcome does the source give for `CC[C@H](C)C(=O)O[C@H]1C[C@@H](C)C=C2C=C[C@H](C)[C@H](CC[C@@H]3C[C@@H](O)CC(=O)O3)[C@H]21` here?
A: inactive

Q: With `O=[N+]([O-])c1ccc(/C=C/c2ccc([N+](=O)[O-])cc2S(=O)(=O)O)c(S(=O)(=O)O)c1` as the compound, how does the outcome read?
A: inactive

Q: Which outcome does the source give for `CC1=CC(=O)NS(=O)(=O)O1` here?
A: inactive

Q: With `C=C(C)C(=O)Nc1ccc(Cl)c(Cl)c1` as the compound, how does the outcome read?
A: inactive

Biological target: Glucocorticoid receptor (Homo sapiens) (UniProt P04150)
Sequence (P04150 whole entry, looked up): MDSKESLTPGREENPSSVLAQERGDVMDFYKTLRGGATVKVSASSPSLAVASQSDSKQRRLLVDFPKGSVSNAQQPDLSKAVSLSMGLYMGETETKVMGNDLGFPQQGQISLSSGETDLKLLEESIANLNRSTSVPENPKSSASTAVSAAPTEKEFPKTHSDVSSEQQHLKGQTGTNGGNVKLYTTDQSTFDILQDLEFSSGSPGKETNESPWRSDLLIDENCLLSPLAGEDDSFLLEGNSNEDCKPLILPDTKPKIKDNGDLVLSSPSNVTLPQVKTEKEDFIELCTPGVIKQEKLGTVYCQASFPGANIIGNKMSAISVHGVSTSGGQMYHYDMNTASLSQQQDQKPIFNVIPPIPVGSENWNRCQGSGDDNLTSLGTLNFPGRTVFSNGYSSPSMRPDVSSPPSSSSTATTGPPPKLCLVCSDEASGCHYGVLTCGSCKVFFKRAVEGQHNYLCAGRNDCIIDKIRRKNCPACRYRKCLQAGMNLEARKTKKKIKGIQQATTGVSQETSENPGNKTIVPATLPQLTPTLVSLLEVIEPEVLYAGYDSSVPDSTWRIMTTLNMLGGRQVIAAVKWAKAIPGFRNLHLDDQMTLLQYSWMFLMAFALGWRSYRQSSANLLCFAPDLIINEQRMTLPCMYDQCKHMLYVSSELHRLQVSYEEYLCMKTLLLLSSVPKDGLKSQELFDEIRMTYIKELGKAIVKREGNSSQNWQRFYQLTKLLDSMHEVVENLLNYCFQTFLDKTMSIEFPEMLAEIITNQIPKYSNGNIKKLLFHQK
Experiment: qHTS assay to identify small molecule agonists of the glucocorticoid receptor (GR) signaling pathway (AID 720691; active means well fitted activation curve with a large enough effect in the signal ratio in the repeat runs, not every such curve was filed as active; the % refers to the signal ratio)
Settings: GR-bla HeLa, beta-lactamase reporter ratio, 18 h; activation: at 62.4 µM (top of the series)
How it was run: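 Measures GR pathway activation through a GRE-beta-lactamase reporter stably integrated in HeLa cells, with 18 h compound treatment at 37 C and fluorescence detection using a FRET substrate.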

Q: For `O=C(O)CCCC[C@@H]1SC[C@@H]2NC(=O)N[C@@H]21`, which Potency is on record?
A: inactive

Q: Which Potency does the source give for `CCc1ccc(CCOc2ccc(CC3SC(=O)NC3=O)cc2)nc1` (centres undefined) here?
A: inactive

Q: Which Potency does the source give for `Cc1ccc2oc(=O)ccc2c1` here?
A: inactive

Q: Which Potency does the source give for `CC(c1cc2ccccc2s1)N(O)C(N)=O` (centres undefined) here?
A: inactive

Q: For `COS(C)(=O)=O`, which Potency is on record?
A: inactive

Q: With `CCCCCC1=CCCC1=O` as the compound, how does the Potency read?
A: inactive

Q: With `C#C[C@]1(O)CC[C@H]2[C@@H]3CCC4=CC(=O)CC[C@@H]4[C@H]3CC[C@@]21C` as the compound, how does the “activation” value read?
A: -8.09% (inactive)

Q: With `COc1ccc(NC(C)=O)cc1N` as the compound, how does the Potency read?
A: inactive

Q: With `O=C(O)CCCCCCCCCCC(=O)O` as the compound, how does the Potency read?
A: inactive

Q: With `CCN(CC)CCCC(C)Nc1ccnc2cc(Cl)ccc12` (centres undefined) as the compound, how does the Potency read?
A: inactive

Q: With `OCC(CO)(CBr)CBr` as the compound, how does the Potency read?
A: inactive

Biological target: Glucocorticoid receptor (Homo sapiens) (UniProt P04150)
Experiment: qHTS assay to identify small molecule antagonists of the glucocorticoid receptor (GR) signaling pathway (AID 720692; active means well fitted inhibition curve with a large enough effect in the signal ratio in the repeat runs, not every such curve was filed as active; the % refers to the signal ratio)
Settings: GR-bla HeLa, beta-lactamase FRET ratio, dexamethasone-stimulated, 18 h; series mostly up to 58.5 µM; activity change, negative = inhibition: at the top concentration
How it was run: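 Tox21 10K library screened in concentration-response for blockade of dexamethasone (5 nM final)-induced GRE-bla reporter activity in HeLa cells; 18 h treatment, fluorescence read.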

Q: For `O=C(O)c1cc(C(=O)O)cc(S(=O)(=O)O)c1`, which “activity change, negative = inhibition” value is on record?
A: 0.422% (inactive)

Q: With `Cc1ccc2oc(=O)ccc2c1` as the compound, how does the “activity change, negative = inhibition” value read?
A: -1.59% (inactive)

Q: Which Potency does the source give for `CC(c1cc2ccccc2s1)N(O)C(N)=O` (centres undefined) here?
A: inactive

Q: For `O=C(O)c1ccccc1C(c1ccc(O)cc1)c1ccc(O)cc1`, which “activity change, negative = inhibition” value is on record?
A: -20.1% (inactive)

Q: With `CCCCCOC(C)=O` as the compound, how does the Potency read?
A: inactive

Q: With `CCCCC(CC)COC(=O)CCCCC(=O)OCC(CC)CCCC` (centres undefined) as the compound, how does the Potency read?
A: inactive

Q: Which Potency does the source give for `COc1ccc(NC(C)=O)cc1N` here?
A: inactive

Q: For `CC(=O)Nc1ccccc1`, which Potency is on record?
A: inactive

Q: With `CC(=O)CC(=O)Nc1ccccc1` as the compound, how does the Potency read?
A: inactive
